{"source": "PubChem BioAssay (NCATS)", "note": "Several values for one entry are separate records, joined by “and”; a condition that tells them apart may be missing. Identical values can stand only once. Inconclusive results are not listed. Where a call stands in place of a potency, no number is given. Some compounds were tested as several samples or in several runs, with calls that do not always agree. Activity calls are given as the source filed them. Calls follow the shape of the dose curve; as a rule, active = well fitted inhibition curve with a large enough effect; inconclusive = small, poorly fitted or top-dose-only effect; inactive = no such curve, though single readings can be large or run the other way. Potency is read from the fitted curve at half-maximal effect.", "data": [{"molecular_target": "M-phase phosphoprotein 8 (Homo sapiens) (UniProt Q99549)", "sequence (Q99549 whole entry, looked up)": "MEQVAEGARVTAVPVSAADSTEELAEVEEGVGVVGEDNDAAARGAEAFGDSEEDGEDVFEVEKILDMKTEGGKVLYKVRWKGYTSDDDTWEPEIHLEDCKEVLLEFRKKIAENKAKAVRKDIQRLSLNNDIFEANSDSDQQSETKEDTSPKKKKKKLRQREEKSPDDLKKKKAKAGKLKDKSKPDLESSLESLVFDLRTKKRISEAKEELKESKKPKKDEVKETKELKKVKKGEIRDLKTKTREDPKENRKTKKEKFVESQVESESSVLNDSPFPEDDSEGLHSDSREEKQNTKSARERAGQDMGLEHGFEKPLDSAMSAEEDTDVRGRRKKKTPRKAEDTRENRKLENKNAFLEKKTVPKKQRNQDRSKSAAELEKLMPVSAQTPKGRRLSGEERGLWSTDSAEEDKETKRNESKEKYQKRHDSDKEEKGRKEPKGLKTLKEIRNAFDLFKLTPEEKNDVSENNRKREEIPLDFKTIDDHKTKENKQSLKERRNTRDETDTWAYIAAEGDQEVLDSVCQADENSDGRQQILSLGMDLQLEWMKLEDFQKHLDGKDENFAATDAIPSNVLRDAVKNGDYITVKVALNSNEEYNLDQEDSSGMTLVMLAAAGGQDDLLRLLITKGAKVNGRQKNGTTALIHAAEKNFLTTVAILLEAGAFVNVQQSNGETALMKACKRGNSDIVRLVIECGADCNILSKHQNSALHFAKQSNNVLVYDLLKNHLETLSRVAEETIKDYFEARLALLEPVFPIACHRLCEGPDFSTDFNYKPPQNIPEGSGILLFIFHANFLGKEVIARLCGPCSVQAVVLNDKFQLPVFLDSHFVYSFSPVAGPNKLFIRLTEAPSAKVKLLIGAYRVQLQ", "test": "qHTS Validation Assay for Inhibitors for MPP8 Chromodomain Interactions with Methylated Histone Tails (AID 488949); also: nearly all actives have a fitted effect of over 55% in size", "details": "AlphaScreen MPP8 binding to H3K9me3 peptide; series mostly up to 57.1 µM", "from_the_text": "As our understanding of epigenetics expands, it is becoming clear that players in this field are potential targets for drug development. This area of epigenetic therapy has established applications for the treatment of cancer and neurological diseases. We have been involved in this field for a number of years and have performed high-throughput screens to identify the first small molecule inhibitors of protein methyltransferases. These methyltransferases target multiple substrates, and thus regulate many arms of an epigenetic pathway. The methylation of different substrates often generates docking sites for effector proteins that harbor binding domains (chromo, tudor, PHD, MBT and ANK repeats). It has been proposed that the binding sites generated for different proteins by these post-translational modifcations mediate downstream effects on chromatin. Consistent with this theory, di- and tri-methylation of histone H3K9 facilitates the binding of heterochromatin protein HP1. The HP1 protein harbors a chromodomain that is responsible for the methyl-dependent interaction between HP1 and lysine 9 of histone H3. HP1 was first described in flies as a heterochromatin associated protein that can regulate gene silencing. It harbors a chromodomain that binds H3K9me3. In addition, it harbors a chromoshadow domain that interacts with a large number of proteins that are involved in heterochromatin formation and gene repression. There are three highly related HP1 isoforms. All three variants are associated with pericentric heterochromatin and it is not clear whether they have specific or redundant functions. MPP8 is also involved in the repression of gene in euchromatic regions (unpublished data) and like HP1 its chromodomain binds H3K9me3. MPP8 harbors an ankyrin repeat region that is likely involved in binding and recruiting interacting proteins with transcriptional repressive function, much like the chromoshadow domain of HP1 does. We hypothesize that by inhibiting specific protein-protein interactions we will be able to develop compounds that block a single arm of an epigenetic pathway. The specificity attained by blocking a single protein-protein interaction will be far greater than that attained by blocking the enzyme that regulates one of many interactions. Low-affinity protein-protein interactions (Kd in the single- to double-digit micromolar range) such as those discussed here have been very difficult to assay by traditional techniques such as fluorescence polarization or fluorescence resonance energy transfer. We have developed a sensitive chemiluminescence-based assay (Quinn, et al. 2009), which serves as the starting point for this project. The following is a validation assay to identify lead compounds that can block methyl-dependent protein-protein interactions (specifically MPP8), which can be used as probes to analyze these methyl-driven interactions and perhaps even developed into targeted epigenetic therapies. Assay Provider: Mark T. Bedford, MD Anderson Screening Center PI: Austin, C.P. Screening Center: NIH Chemical Genomics Center [NCGC]\nTo each well, 2 uL of MPP8 protein (final 50 nM) and 1 uL biotinylated histone peptide trimethylated at Lys9 [b-H3(1-18)K9me3] (final 50 nM) was added in 1x PBS buffer, pH 7.4, containing 0.01% Tween-20 using a nanoliter dispenser. Formation of a protein-peptide complex proceeded at room temperature for 30 min. A Kalypsys pin-tool was employed to transfer 23 nL of library compound solution in DMSO to each well. Aurintricarboxylic acid (ATA) was used as an intraplate control with a 12-point titration in duplicate. Following a 30 min incubation of the protein-peptide complex with compounds at room temperature, a mixture of 40 ug/mL each streptavidin-coated donor and nickel chelate acceptor AlphaScreen beads (final 10 ug/mL) was added in a 1 uL dispense for a final volume of 4 uL. Plates were incubated protected from the light for 30 min at room temperature. […]", "values": [{"smiles": "Cc1[nH]c(=O)c(C#N)cc1-c1ccc2nccn2c1", "Potency": "inactive"}, {"smiles": "CC(C[N+](C)(C)C)OC(N)=O", "note": "(stereo not given)", "Potency": "inactive"}, {"smiles": "C1COC(NC(C2CC2)C2CC2)=N1", "Potency": "inactive"}, {"smiles": "c1ccc([C@H]2CN3CCSC3=N2)cc1", "Potency": "inactive"}, {"smiles": "CCCCNc1cc(C(=O)O)cc(S(N)(=O)=O)c1Oc1ccccc1", "Potency": "inactive"}, {"smiles": "N[C@@H]1CONC1=O", "Potency": "inactive"}, {"smiles": "NC[C@H](O)c1ccc(O)c(O)c1", "Potency": "inactive"}, {"smiles": "Cc1[nH]c(=O)c(C#N)cc1-c1ccncc1", "Potency": "inactive"}, {"smiles": "CC(C)C[C@H](NC(=O)[C@@H](O)[C@H](N)Cc1ccccc1)C(=O)O", "Potency": "inactive"}, {"smiles": "O=c1n(CCCN2CCN(c3cccc(Cl)c3)CC2)nc2ccccn12", "Potency": "inactive"}, {"smiles": "CC(=O)Oc1ccccc1C(=O)O", "Potency": "inactive"}, {"smiles": "NNCCc1ccccc1", "Potency": "inactive"}, {"smiles": "CC(C)(C)NCC(O)c1ccc(O)c(CO)c1", "note": "(stereo not given)", "Potency": "inactive"}, {"smiles": "Cc1oncc1C(=O)Nc1ccc(C(F)(F)F)cc1", "Potency": "inactive"}, {"smiles": "NC(=O)c1cnccn1", "Potency": "inactive"}, {"smiles": "N=c1nc(N2CCCCC2)cc(N)n1O", "Potency": "inactive"}, {"smiles": "Cc1ccccc1C(OCCN(C)C)c1ccccc1", "note": "(stereo not given)", "Potency": "inactive"}, {"smiles": "CCOC(=O)C1=C[C@]2(CC)CCCN3CCc4c(n1c1ccccc41)[C@@H]32", "Potency": "inactive"}, {"smiles": "O=NN(CCCl)C(=O)NCCCl", "Potency": "inactive"}, {"smiles": "Cn1cnc([N+](=O)[O-])c1Sc1ncnc2nc[nH]c12", "Potency": "inactive"}, {"smiles": "OC(CN1CCC(Cc2ccc(F)cc2)CC1)c1ccc(Cl)cc1", "note": "(stereo not given)", "Potency": "inactive"}, {"smiles": "Cc1cnc(NC(=O)C2=C(O)c3ccccc3S(=O)(=O)N2C)s1", "Potency": "inactive"}, {"smiles": "CN1CCN(CCCN2c3ccccc3Sc3ccc(C(F)(F)F)cc32)CC1", "Potency": "20 µM (active)"}, {"smiles": "Nc1ccc(S(=O)(=O)Nc2ccnn2-c2ccccc2)cc1", "Potency": "inactive"}, {"smiles": "NCCc1ccc(O)c(O)c1", "Potency": "inactive and 1.06 µM (active)"}, {"smiles": "CCN(CC)CCCC(C)Nc1ccnc2cc(Cl)ccc12", "note": "(stereo not given)", "Potency": "inactive"}, {"smiles": "O=C(Nc1nc2ccccc2n1CCN1CCOCC1)c1cccc([N+](=O)[O-])c1", "Potency": "inactive"}, {"smiles": "C[C@]12CCC(=O)C=C1CC[C@@H]1[C@@H]2[C@@H](O)C[C@@]2(C)[C@H]1CC[C@]2(O)C(=O)CO", "Potency": "inactive"}, {"smiles": "Oc1ccc(C2CNCCc3c2cc(O)c(O)c3Cl)cc1", "note": "(stereo not given)", "Potency": "inactive"}, {"smiles": "O=c1[nH]cnc2[nH]ncc12", "Potency": "inactive"}, {"smiles": "CCC(C)N(C)C(=O)c1cc2ccccc2c(-c2ccccc2Cl)n1", "note": "(stereo not given)", "Potency": "inactive"}, {"smiles": "CCCC(CCC)C(=O)O", "Potency": "inactive"}, {"smiles": "Cc1ccc(N(CC2=NCCN2)c2cccc(O)c2)cc1", "Potency": "inactive"}, {"smiles": "Cc1cn[nH]c1", "Potency": "inactive"}, {"smiles": "O=C1CCC(N2C(=O)c3ccccc3C2=O)C(=O)N1", "note": "(stereo not given)", "Potency": "inactive"}, {"smiles": "O=C1CCc2cc(OCCCCc3nnnn3C3CCCCC3)ccc2N1", "Potency": "inactive"}, {"smiles": "CCn1cc(C(=O)O)c(=O)c2cc(F)c(N3CCNC(C)C3)c(F)c21", "note": "(stereo not given)", "Potency": "inactive"}, {"smiles": "CNC[C@H](O)c1cccc(O)c1", "Potency": "inactive"}, {"smiles": "Nc1ncnc2nc(-c3ccc(N4CCOCC4)nc3)cc(-c3cccc(Br)c3)c12", "Potency": "inactive"}, {"smiles": "OC(CCN1CCCCC1)(c1ccccc1)C1CC2C=CC1C2", "note": "(stereo not given)", "Potency": "inactive"}]}]}
